Sampled rows, rich in hits. Any-hit rate of the full collection: about 3.5%.
mHTT CaM bind: inhibitors of human mutant huntingtin-calmodulin interaction. 190,000 compounds, 3.6% hits. inhibition, % at 15 µM. AID 1671202. P42858. AlphaScreen His-mHTT/GST-CaM binding, luminescence;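 also: 0% = both proteins with DMSO and 100% = one protein alone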
Target sequence (P42858 whole entry, looked up, stated change not applied): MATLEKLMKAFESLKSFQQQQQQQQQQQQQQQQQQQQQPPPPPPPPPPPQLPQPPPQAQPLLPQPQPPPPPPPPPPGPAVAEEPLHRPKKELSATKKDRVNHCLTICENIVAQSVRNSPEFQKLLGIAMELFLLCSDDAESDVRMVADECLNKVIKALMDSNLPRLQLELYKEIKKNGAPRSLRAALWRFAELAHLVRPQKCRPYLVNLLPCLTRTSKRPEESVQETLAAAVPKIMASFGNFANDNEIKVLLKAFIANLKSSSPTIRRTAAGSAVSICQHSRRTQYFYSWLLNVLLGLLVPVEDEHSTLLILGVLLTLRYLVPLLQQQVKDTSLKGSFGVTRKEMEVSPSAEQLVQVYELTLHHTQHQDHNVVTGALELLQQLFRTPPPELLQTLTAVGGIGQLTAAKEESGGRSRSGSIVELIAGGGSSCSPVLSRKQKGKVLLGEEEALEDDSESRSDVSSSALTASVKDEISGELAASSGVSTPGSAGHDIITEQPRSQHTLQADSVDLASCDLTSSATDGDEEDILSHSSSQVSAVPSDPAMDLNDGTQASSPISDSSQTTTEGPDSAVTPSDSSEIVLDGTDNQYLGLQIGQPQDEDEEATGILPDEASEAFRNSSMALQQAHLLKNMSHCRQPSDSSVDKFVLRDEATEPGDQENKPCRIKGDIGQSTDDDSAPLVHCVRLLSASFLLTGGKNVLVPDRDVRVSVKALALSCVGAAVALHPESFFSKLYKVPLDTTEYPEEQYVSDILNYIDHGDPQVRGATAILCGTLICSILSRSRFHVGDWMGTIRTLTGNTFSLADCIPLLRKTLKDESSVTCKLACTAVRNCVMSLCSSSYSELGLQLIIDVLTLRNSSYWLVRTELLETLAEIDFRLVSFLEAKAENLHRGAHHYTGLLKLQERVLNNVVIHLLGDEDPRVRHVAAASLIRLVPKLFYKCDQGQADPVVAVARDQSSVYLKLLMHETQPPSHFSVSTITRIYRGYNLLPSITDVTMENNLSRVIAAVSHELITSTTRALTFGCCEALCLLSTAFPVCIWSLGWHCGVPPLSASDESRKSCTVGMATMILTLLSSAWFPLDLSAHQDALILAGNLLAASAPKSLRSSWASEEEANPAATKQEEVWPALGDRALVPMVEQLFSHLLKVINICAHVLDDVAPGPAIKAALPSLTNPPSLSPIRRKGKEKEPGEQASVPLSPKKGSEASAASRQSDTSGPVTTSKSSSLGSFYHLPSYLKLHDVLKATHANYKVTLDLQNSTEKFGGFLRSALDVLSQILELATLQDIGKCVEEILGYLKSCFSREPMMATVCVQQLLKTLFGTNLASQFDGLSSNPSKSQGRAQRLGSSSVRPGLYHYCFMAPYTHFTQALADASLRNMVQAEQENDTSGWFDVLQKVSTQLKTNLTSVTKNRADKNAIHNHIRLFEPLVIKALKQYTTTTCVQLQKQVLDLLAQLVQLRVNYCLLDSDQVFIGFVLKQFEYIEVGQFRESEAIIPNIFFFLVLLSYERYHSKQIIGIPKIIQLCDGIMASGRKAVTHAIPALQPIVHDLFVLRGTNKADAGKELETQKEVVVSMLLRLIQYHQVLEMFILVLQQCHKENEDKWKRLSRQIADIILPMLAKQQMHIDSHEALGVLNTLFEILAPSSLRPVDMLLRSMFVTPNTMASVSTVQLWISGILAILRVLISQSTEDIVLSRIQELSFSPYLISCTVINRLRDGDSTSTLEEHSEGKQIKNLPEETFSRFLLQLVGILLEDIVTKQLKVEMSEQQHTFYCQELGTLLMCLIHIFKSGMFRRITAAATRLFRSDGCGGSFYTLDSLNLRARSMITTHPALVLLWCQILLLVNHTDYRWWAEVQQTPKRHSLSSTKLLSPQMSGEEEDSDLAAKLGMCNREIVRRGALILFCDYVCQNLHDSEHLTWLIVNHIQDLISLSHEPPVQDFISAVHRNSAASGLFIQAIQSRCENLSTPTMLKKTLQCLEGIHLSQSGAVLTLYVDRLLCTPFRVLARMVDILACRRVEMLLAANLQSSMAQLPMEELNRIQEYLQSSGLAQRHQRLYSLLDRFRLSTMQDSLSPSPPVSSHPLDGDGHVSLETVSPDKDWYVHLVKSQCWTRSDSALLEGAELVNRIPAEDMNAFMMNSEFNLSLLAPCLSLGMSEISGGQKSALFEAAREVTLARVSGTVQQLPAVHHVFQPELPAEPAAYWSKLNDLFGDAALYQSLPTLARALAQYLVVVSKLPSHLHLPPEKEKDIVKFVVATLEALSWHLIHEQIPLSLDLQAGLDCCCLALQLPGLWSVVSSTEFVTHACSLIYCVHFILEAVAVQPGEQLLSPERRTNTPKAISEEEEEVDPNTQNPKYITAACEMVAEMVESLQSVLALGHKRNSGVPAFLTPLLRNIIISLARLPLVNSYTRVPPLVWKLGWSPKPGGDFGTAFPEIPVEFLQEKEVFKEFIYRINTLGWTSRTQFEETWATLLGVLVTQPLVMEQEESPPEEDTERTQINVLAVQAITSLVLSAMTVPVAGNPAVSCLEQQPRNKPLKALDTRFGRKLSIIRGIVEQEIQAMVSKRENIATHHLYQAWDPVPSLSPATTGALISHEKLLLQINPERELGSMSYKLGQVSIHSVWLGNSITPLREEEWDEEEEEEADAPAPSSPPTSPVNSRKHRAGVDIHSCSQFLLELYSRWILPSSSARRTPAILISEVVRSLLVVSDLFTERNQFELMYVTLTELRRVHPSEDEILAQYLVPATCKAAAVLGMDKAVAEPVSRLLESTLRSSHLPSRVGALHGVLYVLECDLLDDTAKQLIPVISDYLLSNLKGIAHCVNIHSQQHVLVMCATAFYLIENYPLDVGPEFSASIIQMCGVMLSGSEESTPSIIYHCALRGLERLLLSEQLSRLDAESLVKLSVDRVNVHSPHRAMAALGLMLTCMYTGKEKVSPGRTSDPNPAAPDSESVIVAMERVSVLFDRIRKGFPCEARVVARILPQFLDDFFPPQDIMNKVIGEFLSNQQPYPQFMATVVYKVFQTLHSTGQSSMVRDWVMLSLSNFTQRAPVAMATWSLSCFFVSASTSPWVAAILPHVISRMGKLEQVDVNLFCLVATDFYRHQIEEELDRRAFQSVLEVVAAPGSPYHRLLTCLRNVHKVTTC
Pf apPOL block: Pf-apPOL DNA polymerase inhibition; Recombinant Pf-apPOL, molecular beacon fluorescence, 1.5 h; inhibition, % at 10 µM; 210,000 compounds, 0.25% hits; AID 1794808
The depositor's hits bear a star; x = no result given. Rule as the data show it: active = inhibition above about 50%; inactive = the rest.

SMILES	mHTT CaM bind	Pf apPOL block
Cc1ccc(NC(=O)C2(S(=O)(=O)c3ccc(Cl)cc3)CC2)cc1F	-22.0	84.3*
Cc1[nH]n2c(=O)cc(-c3ccccc3)nc2c1-c1ccccc1	10.7	-5.3
CC1=NN(c2ccccc2)C(=O)/C1=C/c1ccc(Cl)cc1	53.0*	5.6
Cc1cc(OCC(=O)Nc2ccc(C)c(C)c2)nc(N2CCCCC2)n1	-2.3	0.5
Cc1c(C(=O)O)c(-c2ccccc2)nn1-c1ccccc1	0.4	-5.1
CN1CCN(c2cccc3c2S(=O)(=O)N[C@H](Cc2ccccc2)CO3)CC1	-2.7	-7.8
CCOC(=O)Oc1ccc2c(c1)C(C)=CC(C)(C)N2	9.0	-6.8
N#Cc1c(N)nc(SCC(=O)c2ccc(O)c(O)c2)c(C#N)c1-c1ccc(O)cc1	31.0	27.3
COc1ccc(CCCC(=O)Nc2ccc(Cl)cc2C)cc1	-2.0	0.7
COc1cc(-c2nc(-c3ccccc3)c(-c3ccc(O)cc3)[nH]2)cc(OC)c1O	88.0*	-1.1
COc1ccc(C(=O)N2CC(=O)Nc3ccc(Cl)cc3C2c2ccc(F)cc2)cc1OC (centres undefined)	71.0*	-9.6
Cn1c(N2CCC(C(=O)N3CCN(c4ccccc4F)CC3)CC2)cc(=O)n(C)c1=O	26.9	0.9
CC(C)Oc1ccc(CN2C(=O)CN(c3ccccc3)C(=O)C2c2ccncc2)cc1 (centres undefined)	11.5	2.5
O=C(O)c1cc(N2C(=O)/C(=C/c3ccc(Cl)cc3)C=C2c2ccccc2)ccc1O	74.0*	-2.9
Nc1c(S(=O)(=O)O)cc(Nc2ccccc2)c2c1C(=O)c1ccccc1C2=O	98.0*	-9.7
CCn1c(N2CCC(C(=O)NCc3ccco3)CC2)cc(=O)n(C)c1=O	51.6*	-4.0
COc1ccc(OCC2c3cc(OC)c(OC)cc3CCN2C(=O)c2cccc(OC)c2)cc1 (centres undefined)	4.3	-1.6
COc1cccc2c1NC(c1ccc(Br)cc1)C1CC=CC21 (centres undefined)	58.0*	5.3
Cc1ccc(S(=O)(=O)NCC(=O)Nc2ccc(F)cc2)cc1	-8.0	-5.0
O=c1c2ccc(Cl)cc2ncn1C1CCN(S(=O)(=O)Cc2ccccc2)CC1	-11.4	-6.1
CC1(C)C2CC=C(CN3CCN(c4ccccc4F)CC3)C1C2 (centres undefined)	-20.5	-4.9
COc1ccc(N2C(=O)CC(N3CCC(C)CC3)C2=O)cc1 (centres undefined)	-1.8	-3.3
CCCCCCN1C[C@@H](n2cc(C3CC3)nn2)[C@H](O)C[C@@H]1c1ccc(C)cc1	29.4	5.1
COc1ccc(-n2nc3c(c2NC(=O)/C=C/c2cc(OC)c(OC)c(OC)c2)CSC3)cc1	34.0	-7.0
CCOc1ccccc1C(=O)N1CCc2cc(OC)c(OC)cc2C1COc1ccccc1OC (centres undefined)	55.0*	-4.3
SMILES	mHTT CaM bind	Pf apPOL block
CCCOc1ccccc1/C=C1\SC(=Nc2cccc(C(=O)O)c2)NC1=O	21.0	-3.9
CCS(=O)(=O)N1CCC(OCc2nc(-c3cnccn3)no2)CC1	-10.4	0.4
O=C(/C=C/c1ccc(Cl)cc1Cl)Nc1ccc(Br)cn1	23.0	-3.1
CCS(CC)=NS(=O)(=O)c1ccc([N+](=O)[O-])cc1	x	-5.9
COc1cc(OC)c2c(-c3ccccc3)cc(=O)oc2c1C(CC(=O)N1CCN(c2ccccc2)CC1)c1ccc(N(C)C)cc1 (centres undefined)	58.5*	-6.9
Cc1ccc(NC(=O)C2CC(=O)N(CCc3c[nH]c4ccc(F)cc34)C2)c(C)c1 (centres undefined)	8.2	-2.4
COc1ccc(OC)c(Nc2nc(C)nc3sc(C)cc23)c1	52.0*	-13.5
COc1ccc(NC(=O)c2ccc(OC)c(OC)c2)cc1Cl	8.0	-5.2
Cc1ccccc1NC(=O)CC1SC(=N)NC1=O (centres undefined)	-9.0	-3.9
O=C(Nc1sc2c(c1C(=O)Nc1ccccc1Cl)CCC2)c1ccccc1F	-2.1	-6.1
N=C1S/C(=C\c2ccc(-c3ccccc3F)o2)C(=O)N1c1nccs1	27.0	0.8
CC1=NN(c2ccc(Br)cc2)C(=O)/C1=C/c1ccc(N(C)C)cc1	37.0	3.3
CC1(C)C(C=C(Cl)Cl)C1C(=O)Nc1ccc(Br)cc1 (centres undefined)	53.0*	0.2
O=C(Nc1nnc(-c2ccc(Cl)s2)o1)c1ccc([N+](=O)[O-])s1	0.3	-7.9
COc1cccc(OC)c1OCC(O)CN1CCN(c2cccc(Cl)c2)CC1 (centres undefined)	52.9*	1.2
Cc1nnnn1CC(=O)Nc1ccccc1	-1.9	-4.0
COc1ccc(C2Cn3nc(-c4nc(C(C)C)no4)cc3CO2)cc1 (centres undefined)	-5.2	-2.3
CC1(C)CC(=O)C2=C(C1)Nc1nc(-c3ccc(O)cc3)nn1C2c1ccccc1 (centres undefined)	-8.5	-0.4
Cc1ccc(C(=O)N/C(=C/c2ccco2)C(=O)NCCc2ccccn2)cc1C	11.0	-3.0
COc1cc(/C=C2\C(=O)NC(=O)N(c3cccc(C)c3)C2=O)cc(OC)c1O	4.0	-2.9

Compound activity: PubChem BioAssay, University of Kansas High Throughput Screening Laboratory
